Among the data in PubChem BioAssay (NCATS) are Potency values, retold here.

Results filed as inconclusive are left out. Values without a mark were called inactive. Active and inactive are the calls of the source. Calls follow the shape of the dose curve; as a rule, active = well fitted inhibition curve with a large enough effect; inconclusive = small, poorly fitted or top-dose-only effect; inactive = flat fitted curve, though single readings scatter.

The target in test [1] is Glutathione peroxidase 1 (Homo sapiens) (UniProt P07203). Nature of the test: Primary qHTS Assay for Inhibitors of Recombinant Selenoprotein Glutathione Peroxidase 1 (GPX1) (AID 1845191). Summed up:
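GR-coupled readout: NADPH consumption tracked by fluorescence, ex 340/em 450 nm, at t=0 and after 15 min at RT. Final mix 10 nM GPX1, 1 mM GSH, 0.5 mM CHP, 0.5 mM NADPH, 100 nM GR, 0.01% BSA, following 30 min enzyme–compound preincubation.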

Test [2] concerns the target Phospholipid hydroperoxide glutathione peroxidase GPX4 (Homo sapiens) (UniProt P36969). Nature of the test: Primary qHTS Assay for Inhibitors of Recombinant Selenoprotein Glutathione Peroxidase 4 (GPX4) (AID 1845192). Summed up:
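Steps: GPX4 plus compound, 30 min RT; add GR/GSH/NADPH master mix; start with cumene hydroperoxide; read 340/450 nm fluorescence at 0 and 15 min. Finals were 200 nM GPX4, 1 mM GSH, 0.5 mM CHP, 0.5 mM NADPH, 100 nM GR.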
A general note: In qHTS, concentration-response curves come from the screen itself.
Also: nearly all actives have a fitted effect of over 65% in size.
Potency is read from the fitted curve at half-maximal effect.

Chain of Phospholipid hydroperoxide glutathione peroxidase GPX4 (Homo sapiens) (P36969 whole entry, looked up): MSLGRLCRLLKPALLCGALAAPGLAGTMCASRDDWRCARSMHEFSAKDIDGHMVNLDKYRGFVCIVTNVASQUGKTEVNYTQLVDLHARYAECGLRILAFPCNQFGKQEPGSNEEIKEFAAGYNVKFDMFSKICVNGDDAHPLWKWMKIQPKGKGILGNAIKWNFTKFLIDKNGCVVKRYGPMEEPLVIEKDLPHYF
Chain of Glutathione peroxidase 1 (Homo sapiens) (P07203 whole entry, looked up): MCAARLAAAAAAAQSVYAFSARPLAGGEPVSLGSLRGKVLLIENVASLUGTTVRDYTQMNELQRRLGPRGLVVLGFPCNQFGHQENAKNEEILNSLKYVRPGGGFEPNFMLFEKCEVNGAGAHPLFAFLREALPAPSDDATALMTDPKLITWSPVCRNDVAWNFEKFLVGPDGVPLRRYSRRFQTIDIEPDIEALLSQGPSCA

On to `OCCc1ccccc1`, for which the Potency entry in test [1] and in test [2] was “inactive” each time.
As for `CC(=O)/C=C/C=C1/C2CCC(C2)C1(C)C` (stereo not given), the Potency result in test [1] and in test [2] was “inactive” throughout.
As for `C[C@@H]1C[C@H]2[C@@H]3CCC4=CC(=O)C=C[C@]4(C)[C@@]3(F)[C@@H](O)C[C@]2(C)[C@@]1(O)C(=O)COC(=O)c1ccncc1`, the Potency entry in test [1] and in test [2] was “inactive” throughout.
For the compound `O=C(CO)[C@@H](O)[C@H](O)[C@@H](O)CO`, the Potency result in test [1] and in test [2] was “inactive” each time.
As for `C[N+]1(C)CCC(OC(=O)C(O)(c2ccccc2)C2CCCC2)C1` (stereo not given), the Potency entry in test [1] and in test [2] was “inactive” in each case.
As to `CC(=O)N(CC(=O)N(C)C)c1ccccc1`, the Potency entry in test [1] and in test [2] was “inactive” each time.
In the case of `CC(=O)[C@@]1(O)CC[C@H]2[C@@H]3C[C@H](C)C4=CC(=O)CC[C@]4(C)[C@H]3CC[C@@]21C`, the Potency entry in test [1] and in test [2] was “inactive” each time.
With `O=C(OCC(COC(=O)c1cccnc1)(COC(=O)c1cccnc1)COC(=O)c1cccnc1)c1cccnc1`, the Potency entry in test [1] and in test [2] was “inactive” in each case.
As to `CC(C)C[C@@H]1[C@H](c2ccccc2)OC(=O)N1CCCN1CCCCCC1`, the Potency result in test [1] and in test [2] was “inactive” each time.
Take `CCOc1ccc(NS(=O)(=O)c2ccc(N)cc2)nn1`: the Potency result in test [1] and in test [2] was “inactive” throughout.
Take `CN1CCC(=C2c3ccccc3CCc3cccnc32)CC1`: the Potency result in test [1] and in test [2] was “inactive” in each case.
As for `C1N2CN3CN1CN(C2)C3`, the Potency entry in test [1] and in test [2] was “inactive” throughout.
With `C/C(=C(/OCCOc1ccc(Cl)cc1)c1ccc(Cl)cc1Cl)n1ccnc1`, the Potency result in test [1] and in test [2] was “inactive” in each case.
On to `CCCCCCCCCCCCCCCC[N+](C)(C)Cc1ccccc1`, for which the Potency result in test [1] and in test [2] was “inactive” throughout.
For `CC(C)(C)C(O)/C=C/c1ccc2c(c1)OCO2` (stereo not given), the Potency result in test [1] and in test [2] was “inactive” in each case.
As to `CCCCCN(CCCOC)C(=O)C(CCC(=O)O)NC(=O)c1ccc(Cl)c(Cl)c1` (stereo not given), the Potency result in test [1] and in test [2] was “inactive” in each case.
As to `C#CC(C)(CC)OC(=O)c1ccccc1C(=O)O` (stereo not given), the Potency entry in test [1] and in test [2] was “inactive” in each case.
Regarding `CCC(=O)O[C@H]1[C@H](O[C@@H]2[C@@H](C)[C@H](O[C@H]3C[C@@](C)(OC)[C@@H](O)[C@H](C)O3)[C@@H](C)C(=O)O[C@H](CC)[C@@](C)(O)[C@H](O)[C@@H](C)C(=O)[C@H](C)C[C@@]2(C)O)O[C@H](C)C[C@@H]1N(C)C`, the Potency result in test [1] and in test [2] was “inactive” throughout.
On to `Cc1cc(O)c2c(O)c3c(O)cccc3cc2c1`, for which the Potency entry in test [1] and in test [2] was “inactive” in each case.
For the compound `Cc1ncc(CO)c(CO)c1O`, the Potency result in test [1] and in test [2] was “inactive” throughout.
As to `C[C@H]1C[C@@H]2[C@H]([C@@H](O)C[C@@]3(C)[C@H]2CC[C@]3(O)C(=O)CO)[C@@]2(C)C=CC(=O)C=C12`, the Potency entry in test [1] and in test [2] was “inactive” each time.
In the case of `C[C@H]1NCc2cc(-c3ccc4c(=O)c(C(=O)O)cn(C5CC5)c4c3OC(F)F)ccc21`, the Potency entry in test [1] and in test [2] was “inactive” each time.
With `O=[N+]([O-])c1ccc(O)c2ncccc12`, the Potency entry in test [1] and in test [2] was “inactive” each time.
Take `O=C(O)C(=O)Nc1cccc(-c2nn[nH]n2)c1`: the Potency result in test [1] and in test [2] was “inactive” in each case.
As to `CCCC(=O)O[C@]1(C(=O)CC)CC[C@H]2[C@@H]3CCC4=CC(=O)CC[C@]4(C)[C@H]3[C@@H](O)C[C@@]21C`, the Potency entry in test [1] and in test [2] was “inactive” each time.
For `C[N+](C)(CCOc1ccccc1)Cc1cccs1`, the Potency result in test [1] and in test [2] was “inactive” each time.
For `CCn1ccc(NS(=O)(=O)c2ccc(N)cc2)nc1=O`, the Potency entry in test [1] and in test [2] was “inactive” each time.
As for `CN1CCCN(C(c2ccccc2)c2ccc(Cl)cc2)CC1` (stereo not given), the Potency result in test [1] and in test [2] was “inactive” throughout.
Consider `CCCCOCCOC(=O)c1cccnc1`, for which the Potency result in test [1] and in test [2] was “inactive” in each case.
As to `NS(=O)(=O)c1cc(C(=O)NN2C[C@H]3[C@H]4CCC(C4)[C@H]3C2)ccc1Cl`, the Potency result in test [1] and in test [2] was “inactive” in each case.
For `CCC(=O)Oc1ccc2c(c1)CC[C@@H]1[C@@H]2CC[C@@]2(C)[C@H]1C[C@@H](OC(=O)CC)[C@@H]2OC(=O)CC`, the Potency entry in test [1] and in test [2] was “inactive” throughout.
For the compound `CC(C)NCCCC1(C(N)=O)c2ccccc2-c2ccccc21`, the Potency entry in test [1] and in test [2] was “inactive” in each case.
As for `COc1ccc(-n2nc(CCC(=O)N(C)O)cc2-c2ccc(Cl)cc2)cc1`, the Potency entry in test [1] and in test [2] was “inactive” throughout.
As for `CO/N=C(/C(=O)N[C@@H]1C(=O)N2C(C(=O)[O-])=C(C[n+]3ccn4ncccc43)CS[C@H]12)c1nsc(N)n1`, the results for the Potency in test [1] and in test [2] were 20.2 µM (active) and 17.8 µM (active), respectively.
The corresponding values for `NC(=O)C1(N2CCCCC2)CCN(CCCN2c3ccccc3CCc3ccc(Cl)cc32)CC1` are “inactive” and “inactive”.
Regarding `N#CSCC(=O)O`, the Potency entry in test [1] and in test [2] was “inactive” throughout.
Turning to `COc1c(N2C[C@@H]3CCCN[C@@H]3C2)c(F)cc2c(=O)c(C(=O)O)cn(C3CC3)c12`, the Potency in test [1] was 14.3 µM (active); in test [2], 11.2 µM (active).
On to `CN1CC(=O)N2[C@H](c3ccc4c(c3)OCO4)c3[nH]c4ccccc4c3C[C@@H]2C1=O`, for which the Potency entry in test [1] and in test [2] was “inactive” each time.
As for `O=S(=O)(O)c1ccc2nc(-c3ccccc3)[nH]c2c1`, the Potency entry in test [1] and in test [2] was “inactive” in each case.
Regarding `CC(=O)N(CC(O)CO)c1c(I)c(C(=O)NCCO)c(I)c(C(=O)NCC(O)CO)c1I` (stereo not given), the Potency result in test [1] and in test [2] was “inactive” in each case.
